Assay results as given in PubChem BioAssay AID540333 (Southern Research Specialized Biocontainment Screening …, 2011).
Among all 10,000 compounds or so, about 320 (3.2%) were called active. For the sample, actives were picked, then their nearest neighbours and some compounds at random. A number with no mark means an inactive call. Rule as the data show it: active = CPE inhibition mostly above about 9.1% (no sharp cut-off); inactive = mostly below about 7.2%.

Assay: Dengue virus cytopathic effect inhibitors, cell-based, CPE readout, HTS (AID 540333)
Conditions: Dengue virus CPE inhibition in host cells, at 20 µM; active compounds read high
With `CC(C)C(=O)NCCc1c[nH]c2ccccc12` the CPE inhibition was 0.48%. With `Cc1ccc(-n2c(SCC(=O)Nc3cccc(S(N)(=O)=O)c3)nc3ccccc32)cc1` the CPE inhibition was 10.4%. With `O=C(Nc1nc2ccc3ccccc3c2s1)c1ccc(N2CCCCC2)c([N+](=O)[O-])c1` the CPE inhibition was 13.2% (active). With `CCN1CCS/C1=C/C=C/C1=[N+](CC)CCS1` the CPE inhibition was 0.14%. With `CN(C)S(=O)(=O)c1cccc(NC(=O)CSc2nc3ccccc3n2-c2ccccc2)c1` the CPE inhibition was 6.67%. With `CCOC(=O)c1cc[n+](CC(=O)c2ccc(F)cc2)cc1` the CPE inhibition was “inactive”. For `O=C(Oc1ccccc1C(=O)Nc1ccccc1)c1ccccc1Br`, the CPE inhibition was 1.84%. Compound `O=C(CSc1nc2ccccc2n1S(=O)(=O)c1cccc([N+](=O)[O-])c1)NCc1cccs1` has a CPE inhibition of 0.11%. With `C/C(=N\NC(=O)COc1ccc(C(C)(C)C)cc1)c1ccc(-n2ccnc2)cc1` the CPE inhibition was 10.2% (active). In the case of `CC1=NN(c2ccccc2)C(=O)/C1=C\c1cc(C)n(-c2ccccc2)c1C`, the CPE inhibition is reported as 1.6%. For `Cc1ccc(C2=[N+]([O-])C(C)(C)N(O)C2(C)C)cc1`, the CPE inhibition was “inactive”. With `CC1(C)CC(NC(=O)C(Cl)(Cl)Cl)CC(C)(C)N1` the CPE inhibition was “inactive”. For `Cc1ccc(/C=C/C(=O)NCCCN2CCN(CCCNC(=O)/C=C/c3ccc(C)o3)CC2)o1`, the CPE inhibition was 0.03%. With `O=C(CN1C(=O)/C(=C\C=C\c2ccccc2)SC1=S)Nc1ccc(F)cc1` the CPE inhibition was 1.02%. For `CNC(=O)/C(C#N)=C/c1c(N(Cc2ccccc2)Cc2ccccc2)nc2ccccn2c1=O`, the CPE inhibition was 14.1% (active). In the case of `CC(CCc1ccccc1)NC(=O)Cc1ccccc1` (centres undefined), the CPE inhibition is reported as “inactive”. Work on `CCNC(=S)Nc1cc(Cl)ccc1Oc1ccccc1` yielded a CPE inhibition of 1.55%. For `Cc1ccc(C)c(NC(=O)COc2cccc3c2CCN(Cc2ccccc2)C3=O)c1`, the CPE inhibition was 0.435%. Compound `COC(=O)c1ccc(CNC(=O)COC(=O)C2CCC(C(C)(C)C)CC2)cc1` (centres undefined) has a CPE inhibition of 0.91%. With `CC1CCCN(c2ccc(C(=O)NCc3ccc4c(c3)OCO4)cc2[N+](=O)[O-])C1` (centres undefined) the CPE inhibition was 0.66%. With `O=C1CCCc2[nH]c3cccc(/C(=C/c4ccccc4)c4ccccc4)c3c21` the CPE inhibition was 22.5% (active). With `CC(C)c1ccc(S(=O)(=O)N2CCN(C(=S)NCc3ccco3)CC2)cc1` the CPE inhibition was 13.8% (active). Compound `CCOc1ccc(NS(=O)(=O)c2cc(NC(=O)CCS(=O)(=O)c3ccc(C)cc3)ccc2OC)cc1` has a CPE inhibition of 0.21%. In the case of `Cn1c2ccccc2c(=O)c2c(=O)n(C3CCCCCC3)c(C3CCCCC3)nc21`, the CPE inhibition is reported as “inactive”. For `Cc1ccccc1Nc1nc(N)nc(COC(=O)c2ccc(O)cc2)n1`, the CPE inhibition was “inactive”. For `CCCc1nc2c(c(=O)c3ccccc3n2C)c(=O)n1C1CCCCCC1`, the CPE inhibition was “inactive”. `Cc1cc(C)c2[nH]c(=O)c(CN(Cc3cccs3)C(=S)NCC3CCCO3)cc2c1` (centres undefined) showed a CPE inhibition of 2.9%. With `COCCNC(=O)CCCC(=O)NCCOC` the CPE inhibition was “inactive”. For `O=C(Nc1cc(Cl)ccc1Oc1ccccc1)c1ccc(F)cc1`, the CPE inhibition was 7.54% (active). With `CCSc1nnc(CNC(=O)C23CC4CC(CC(C4)C2)C3)n1C1CCCCC1` the CPE inhibition was 5.44%. With `COc1ccc(CN2C(=O)/C(=C/c3ccncc3)SC2=S)cc1` the CPE inhibition was “inactive”. For `CCOC(=O)c1cccc(C2=CC(=O)C[C@H](c3ccc(OC)cc3)C2)c1`, the CPE inhibition was 11.8% (active). In the case of `C=C(C)C1CC=C(C)/C(=N/NC(=O)c2cccc([N+](=O)[O-])c2)C1` (centres undefined), the CPE inhibition is reported as “inactive”. With `Cc1nnc(SCC(=O)NC(C)(C)C)n1C1CCCCC1` the CPE inhibition was “inactive”. With `CC(C(=O)NCC1CCCCC1)N1CCN(S(=O)(=O)/C=C/c2ccccc2)CC1` (centres undefined) the CPE inhibition was 0.61%. Work on `COC(=O)c1cc(CNC(=O)c2ccc(O)c(Cl)c2)ccc1OC` yielded a CPE inhibition of 0.01%. In the case of `Cc1ccccc1N1CCN(C(=S)c2ccc([N+](=O)[O-])cc2)CC1`, the CPE inhibition is reported as “inactive”. For `Cc1cccc2cc(C3CC(c4ccco4)=NN3C(=O)CCC(=O)O)c(Cl)nc12` (centres undefined), the CPE inhibition was “inactive”. With `COC(=O)c1ccccc1NC(=S)N(Cc1ccc2c(c1)OCO2)Cc1cc2cc(C)ccc2[nH]c1=O` the CPE inhibition was 21.6% (active). In the case of `CC(NC(=O)/C=C/c1cnc2ccccc2n1)C12CC3CC(CC(C3)C1)C2` (centres undefined), the CPE inhibition is reported as 12.8% (active). With `Cc1cccc(C(O)(C(=O)NNc2ccc3ccccc3n2)c2cccc(C)c2)c1` the CPE inhibition was “inactive”. Work on `O=C(O)CCC(=O)OCc1c(-c2ccccc2)ncc2ccccc12` yielded a CPE inhibition of 1.18%. With `S=C(Nc1ccc(Oc2ccccc2)cc1)NC1CCCC1` the CPE inhibition was 0.255%. With `COc1ccc([C@H]2CC(=O)C=C(/C=C/c3ccccc3)C2)cc1OC` the CPE inhibition was 0.185%. Compound `O=C(C[n+]1cc(-c2ccc(F)cc2)n2c1CCC2)Nc1nc(-c2ccccc2)cs1` has a CPE inhibition of 0.55%. For `CNc1nc(Nc2ccc(C)c(Cl)c2)nc(N)c1[N+](=O)[O-]`, the CPE inhibition was 9.08% (active). For `N#C/C(=C\c1cccs1)c1nc2ccccc2[nH]1`, the CPE inhibition was “inactive”. With `CCn1c(SCC(=O)N/N=C/c2c[nH]c3ccccc23)nnc1-c1ccc(C(C)(C)C)cc1` the CPE inhibition was 14.2% (active). For `CC(C)c1ccc(NCCC(=O)c2ccc(Br)cc2)cc1`, the CPE inhibition was “inactive”. For `Cc1ccc(NC(=O)CSc2nc(N)c3c4c(sc3n2)CSC(C)(C)C4)cc1`, the CPE inhibition was 16.2% (active). In the case of `COc1ccc(C(=O)NCc2nnc(SCC(=O)N3CCc4ccccc43)n2Cc2ccccc2)cc1`, the CPE inhibition is reported as “inactive”. Work on `COc1ccccc1N(CC(=O)N/N=C/c1c(O)ccc2ccccc12)S(C)(=O)=O` yielded a CPE inhibition of 0.02%. `CC(C)C[C@@H](COc1ccccc1)N1CCN(Cc2ccccc2)CCC1=O` gave a CPE inhibition of 0.51%. `CCOC(=O)c1c(C)[nH]c(C(=O)N/N=C\c2ccccc2Cl)c1C` showed a CPE inhibition of 3.76%. With `COc1cccc(NC(=S)NNC(=O)Cn2nc(C(F)(F)F)cc2C)c1` the CPE inhibition was “inactive”. Work on `Cc1ccc(C(C(=O)NC2CCCCC2)N(C(=O)Cc2c[nH]c3ccccc23)c2ccccc2C)o1` (centres undefined) yielded a CPE inhibition of 3.84%. In the case of `O=C(c1cccc(NS(=O)(=O)c2ccc(F)c(F)c2)c1)N1CCN(C(c2ccccc2)c2ccccc2)CC1`, the CPE inhibition is reported as 39.5% (active). `CCN(CC)S(=O)(=O)c1ccc(NS(=O)(=O)c2ccc(O)c([N+](=O)[O-])c2)cc1` gave a CPE inhibition of 0.085%. Work on `CCNc1ccc(C(=O)OCC(=O)NCc2ccc(C)cc2)cc1[N+](=O)[O-]` yielded a CPE inhibition of 0.91%.
